Screening results from PubChem.
Shown are actives, neighbours in structure and some others; about 5.4% of the full set was active somewhere.
VACV mCherry inh = inhibitors of vaccinia virus infection (mCherry reporter signal) | Vaccinia virus mCherry reporter infection, fluorescence | Potency, µM (doses to about 36.5 µM), for the others: at the top dose activity change, negative = inhibition, usual class: inhibitors | actives 0.63% (n = 310,000); calls by dose curve; tested in A549 cells; also: nearly all actives have a fitted effect of over 35% in size
FMDV antiviral = antivirals against foot and mouth disease virus; actives 1.2% (n = 410,000); Potency, µM (series often up to 57.9 µM), inactives show top-dose activity change, negative = inhibition, usual class: inhibitors; AID 1159524; FMDV antiviral cell-based qHTS; calls by dose curve; tested in HEK293T cells; also: read-out not given here; nearly all actives have a fitted effect of over 45% in size
VACV Venus inh = vaccinia inhibition (Venus reporter) | Vaccinia virus Venus reporter expression, fluorescence | Potency, µM (titrated, usually from 36.5 µM), without a hit: at the top dose activity change, negative = inhibition, hits mostly inhibitors | actives 0.46% (n = 330,000); calls by dose curve; tested in A549 cells; also: nearly all actives have a fitted effect of over 30% in size
Lassa entry inh = inhibitors of Lassa virus binding or cell entry. Lassa virus pseudotype entry inhibition, cell reporter. Potency, µM (series often up to 37.9 µM), for the others: at the highest dose activity change, negative = inhibition, actives largely listed as inhibitors. actives 1.2% (n = 300,000); calls by dose curve; tested in HEK293 cells; also: nearly all actives have a fitted effect of over 50% in size
Sm TGR block = S. mansoni TGR enzyme inhibition; Q962Y6; purified TGR, DTNB reduction, TNB absorbance 405 nm; Potency, µM (top dose mostly 114 µM), for the others: at the top dose activity change, negative = inhibition, usual class: inhibitors; actives 3% (n = 360,000); AID 485364; active = well fitted inhibition curve with a large enough effect; inconclusive = small, poorly fitted or top-dose-only effect; inactive = no such curve, though single readings can be large or run the other way; also: nearly all actives have a fitted effect of over 60% in size
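Kinetic colorimetric format: TGR-catalysed, NADPH-driven DTNB reduction monitored via TNB absorbance. Enzyme dispensed at 20 nM; compound exposure 15 min at room temperature before reaction start.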
MARV entry inh = inhibitors of Marburg virus binding or cell entry. Marburg virus pseudotyped entry inhibition, cell reporter. Potency, µM (highest dose often 37.8 µM), for the others: at the top dose activity change, negative = inhibition, usual class: inhibitors. actives 1.8% (n = 300,000); calls by dose curve; tested in HEK293 cells
* marks the source's active call; other numbers are inactive results; i = inactive; u = inconclusive; x = not tested or not shown; ! = not active in a repeat; [ ] = dose if it differs, or a comment. % is scaled to controls: 0 for no effect and ±100 for the full control effect; potency is read from the fitted curve at half-maximal effect.

SMILES	VACV mCherry inh	FMDV antiviral	VACV Venus inh	Lassa entry inh	Sm TGR block	MARV entry inh
CCOc1cc(C2Nc3cccc4cccc(c34)N2)ccc1O	x	-12%	x	-4%	11µM*	u
CO/N=C/C(c1ccc(Cl)nc1)S(=O)(=O)c1ccccc1 (configuration not stated)	x	-10%	x	x	22µM*	x
CCN(CC)CCn1c2c(c(SCC(=O)Nc3cccc(C(C)=O)c3)nc1=O)CCCC2	-3%	13%	-22%	6%	45µM*	u
CCOc1ccccc1C1c2[nH]c3ccccc3c2C[C@H]2C(=O)N(C3CCN(Cc4ccccc4)CC3)CC(=O)N12 (some centres not stated)	-13%	-3%	-27%	u	1%	20µM*
O=C1NC[C@H](CCCCN2C[C@H](Cc3ccccc3)N(CCC3CCCCC3)C(=O)C2=O)N(CCC2CCCCC2)C1=O	u	40µM*	u	x	x	x
COc1ccc(OCC(=O)c2c(O)c3ccccc3oc2=O)cc1	x	19%	x	20%	32µM*	-10%
COc1ccc(CCNC2CC(=O)N(CCc3ccccc3)C2=O)cc1 (configuration not stated)	-27%	x	-4%	-23%	u	22%
CCc1ccc(NC(=O)CSc2nc(=O)n(Cc3ccco3)c3c2CCC3)cc1	u	-25%	-29%	u	45µM*	x
Cc1cccc(NC(=O)c2ccc(CNS(=O)(=O)c3ccc4c(c3)C(C)(C)C(=O)N4C)cc2)c1	-3%	35µM*	-26%	u	-17%	x
O=S(=O)(/N=C(\c1ccc(Cl)cc1)N1CCOCC1)c1ccccc1	-12%	2%	-9%	25%	-4%	17%
CCOC(=O)C1=C(c2ccccc2)N=c2s/c(=C\c3cccc(O)c3)c(=O)n2C1c1cccs1 (configuration not stated)	-21%	x	u	16µM*	5%	u
CC1(C)C(c2ccccc2)=NC(c2ccc(Br)cc2)N1O (configuration not stated)	-13%	4µM*	-13%	12%	1%	u
Cc1ccc(C)c(CSc2ccc3nnc(-c4ccccn4)n3n2)c1	-13%	22µM*	-16%	u	-4%	u
O=C(COC(=O)c1ccc([N+](=O)[O-])o1)Nc1cccc2ccccc12	-20%	-11%	-29%	u	14µM*	u
Cc1nn2c(=O)cc(COC(=O)c3ccccc3NC(=O)C(C)C)nc2s1	-19%	u	u	17%[46.1 µM]	-3%	x
Cc1ccccc1Cn1nnc(-c2cccc(C(=O)O)c2)n1	x	-51%	x	13µM*	-2%	5.8µM*
COc1ccc(-n2c(=O)c3c(c4cc(OC)ccc4n3C)n(Cc3cc(C)ccc3C)c2=O)cc1	-15%	-14%	-2%	9%[46.1 µM]	-3%	x
COc1cccc(F)c1C(=O)NC(=O)Nc1ccc2nc(C)oc2c1	-8%	34%	-17%	-8%[46.1 µM]	32µM*	8%[46.1 µM]
Nc1nc(N)c2cc(Sc3ccc(Cl)cc3)ccc2n1	u	-18%	6.3µM*	x	x	x
COc1ccc(/C=C\c2onc(C)c2S(=O)(=O)N2CCC(C(=O)Nc3ccc(C)cc3C)CC2)cc1	-10%	-28%	-8%	11%[46.1 µM]	5%	1%[46.1 µM]
COc1ccc(-c2nnc3sc(COc4ccc(C)cc4)nn23)cc1	x	-3%	-5%	13µM*	9%	-1%
C=C(C(=O)c1ccccc1)C(NC(C)(C)C)c1ccccc1 (configuration not stated)	18µM*	10µM*	u	u	x	u
COc1ccc2c(-c3ccccc3)cc(SCC(N)=O)nc2c1	-2%	-23%	3%	u	-8%	5.6µM*
CCCn1c(NC(=O)C2CCN(S(=O)(=O)c3cccs3)CC2)nc2ccccc21	-26%	u	u	u	5%	13µM*
COc1cc(/C=C/c2nc3cc(Cl)ccc3c(=O)n2-c2ccc(C)cc2C)cc(OC)c1OC	-9%	-14%	-6%	18%[46.1 µM]	7%	x
SMILES	VACV mCherry inh	FMDV antiviral	VACV Venus inh	Lassa entry inh	Sm TGR block	MARV entry inh
CCOC(=O)NN=C1C[C@@H](O)[C@@H](O)[C@@H]2[C@H]3C(=O)N(Cc4ccccc4)C(=O)[C@@H]3CC[C@@H]12	x	x	x	x	x	25%[14.2 µM]
O=C(c1cccc(Cl)c1)N1CCC(=O)N(C(COCc2cccc(Cl)c2)Cc2ccccc2)CC1 (configuration not stated)	0%	-21%	-28%	15µM*	-17%	-17%
CCc1nc2ccc(C(=O)N3CCN(c4ccccc4)CC3)cc2nc1CC	-6%	-3%	-13%	23%[46.1 µM]	8%	-10%[46.1 µM]
CC1(C)CC(NC(=O)c2ccc(Cl)c(S(=O)(=O)N(Cc3ccccc3)c3ccccc3)c2)CC(C)(C)N1	-17%	-28%	u	-43%	-11%	8.9µM*
CC(C1CC2CCC1C2)n1c(COc2ccccc2F)nnc1SCC(N)=O (configuration not stated)	x	-22%	-1%	0%	0%	u
CCOC(=O)c1c(NC(=O)C(C)N2CCN(C(=O)c3ccco3)CC2)sc2c1CCCC2 (configuration not stated)	u	u	u	11µM*	-23%	u
COC(=O)c1ccc(NC(=O)CSc2nc(=O)n(Cc3ccco3)c3c2CCC3)cc1	i	u	-13%	-20%[46.1 µM]	u	x
COC(=O)c1ccc(CSc2ccc3nnc(-c4ccc(F)cc4)n3n2)o1	x	u	x	x	-22%	x
CCn1nc([N+](=O)[O-])c(C(C#N)c2nc3cc(C(F)(F)F)ccc3s2)c(Cl)c1=O (configuration not stated)	x	2µM*	x	10%	4µM*	-19%
Cc1ccccc1CN1C(=O)c2ccccc2S1(=O)=O	-18%	-17%	-1%	5%[46.1 µM]	9%	-1%[46.1 µM]
Cc1cc(C)cc(NC(=O)CSc2ccc(-c3ccccn3)nn2)c1	u	-16%	u	u	0%	15%
COC(=O)COc1ccc(Oc2nc(NC(C)(C)C)nc(N(C)C)n2)nn1	-20%	-6%	-19%	3%[46.1 µM]	0%	5%[46.1 µM]
COCCCNC(=O)Cn1c(=O)n(-c2ccccc2)c(=O)c2c1c1cc(OC)ccc1n2C	11%	-15%	-1%	2%[46.1 µM]	0%	x
O=C(Nc1nc(-c2ccccc2)cs1)C1COc2ccccc2O1 (configuration not stated)	x	-13%	-17%	-8%	1%	5%
C[C@@H](CN1CCN(C)CC1)OC(=O)c1ccc(Cl)cc1Cl	x	x	x	x	x	12%
COc1ccc(/C=C2\CCCC(C(=O)C(F)(F)F)=C2O)cc1OC	x	x	x	x	32µM*	x
FC(F)(F)c1cc(-c2ccco2)nc(NCc2cccnc2)n1	-20%	0%	-28%	-29%	45µM*	-3%
O=C(CCC1CCCCC1=O)c1ccccc1 (configuration not stated)	-29%	51%	-25%	-2%	7%	-5%
O=C(c1cn(C2CCCN(Cc3cccc(Oc4ccccc4)c3)C2)nn1)N1CCCC1 (configuration not stated)	-4%	1%	-17%	x	x	x
CCOc1ccc(NC(=S)N(CCCN2CCCC2)Cc2cccn2Cc2ccc(Cl)cc2)cc1	u	-15%	-11%	-9%	-11%	-24%[46.1 µM]
